From PubChem BioAssay
Sampled rows, rich in hits. Any-hit rate of the full collection: about 4.8%.
DAX1 inh-1 = inhibitors of DAX1 repression of SF-1 activated StAR promoter; inhibition, % at 6.8 µM; AID 652010; 1.1% of 370,000 active; HEK293T StAR-luciferase reporter, SF-1/DAX-1 repression relief;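 active means inhibition above the mean over all tested compounds plus 3 SD, cut at about 3.6% in these data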;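 further: 0% = DAX-1 cells with DMSO and 100% = cells lacking DAX-1 with DMSO; higher inhibition means more luminescence from relief of DAX-1 repression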
SMARCA2 act = increases SMARCA2 function in MMTV reporter cells; MG213 cells, MMTV-luciferase reporter, dexamethasone, overnight; AID 652017; 1% of 370,000 active; activation, % at 9.1 µM; in the data active means activation above about 7.8%;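 further: 0% = vehicle wells and 100% = reference activator wells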
hcDAF-12 act = activators of H. contortus DAF-12 nuclear receptor; HEK293 hcDAF-12 lit1-tk-luc reporter, luminescence; 0% DMSO, 100% Δ7-dafachronic acid; activation, % at 6.8 µM; 1.4% of 370,000 active; AID 652067;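 active means activation above the mean of all tested compounds plus 3 SD, cut at about 5.5% in these data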;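 further: 100% = response to 3 µM Δ7-dafachronic acid high control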
DAX1 inh-2 = NR0B1 (DAX1) inhibition. P51843. HEK293 Gal4-DAX1 luciferase reporter, luminescence. inhibition, % at 6.75 µM. 0.99% of 340,000 active. AID 504766;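 active means inhibition above the mean over all tested compounds plus 3 SD, cut at about 4.2% in these data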;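 further: 0% = DAX1-transfected cells with DMSO and 100% = empty-vector control cells with DMSO; inhibition shows as a rise in luminescence from relieved DAX1 repression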
ssDAF12 agonist = S. stercoralis DAF-12 activation, primary screen. 1% of 370,000 active. HEK293 ssDAF-12/GRIP1 lit1-tk-luc reporter, luminescence; % of 3 µM dafachronic acid response. activation, % at 6.8 µM;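 active means activation above the mean over all tested compounds plus 3 SD, cut at about 0.9% in these data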;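 further: 0% = DMSO-only wells and 100% = 3 µM delta7-dafachronic acid wells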
hgDAF-12 ag = hgDAF-12 agonism, primary luciferase screen; HEK293 GAL4-hgDAF12 UAS-luciferase reporter, agonist luminescence; normalized to butyrate control; activation, % at 6.8 µM; 1.8% of 370,000 active; AID 687014;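 active means activation above a cutoff set at the mean of all screened compounds plus 3 SD, cut at about 10% in these data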;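 further: 0% = DMSO wells and 100% = sodium butyrate wells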
DAX1 inh confirm = confirmation of human DAX1 (NR0B1) inhibitors; shares compounds with DAX1 inh-1; HEK293T StAR-promoter luciferase reporter, SF-1/DAX-1 repression; inhibition, % at 6.8 µM; 87% of 2,400 active; AID 652134;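 active means inhibition above the average of every tested compound plus 3 SD, cut at about 3.8% in these data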;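 further: 0% = DAX-1 cells with DMSO and 100% = no DAX-1 control cells with DMSO; active compounds raise luminescence by relieving repression of the StAR reporter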
Target sequence (P51843 whole entry, looked up): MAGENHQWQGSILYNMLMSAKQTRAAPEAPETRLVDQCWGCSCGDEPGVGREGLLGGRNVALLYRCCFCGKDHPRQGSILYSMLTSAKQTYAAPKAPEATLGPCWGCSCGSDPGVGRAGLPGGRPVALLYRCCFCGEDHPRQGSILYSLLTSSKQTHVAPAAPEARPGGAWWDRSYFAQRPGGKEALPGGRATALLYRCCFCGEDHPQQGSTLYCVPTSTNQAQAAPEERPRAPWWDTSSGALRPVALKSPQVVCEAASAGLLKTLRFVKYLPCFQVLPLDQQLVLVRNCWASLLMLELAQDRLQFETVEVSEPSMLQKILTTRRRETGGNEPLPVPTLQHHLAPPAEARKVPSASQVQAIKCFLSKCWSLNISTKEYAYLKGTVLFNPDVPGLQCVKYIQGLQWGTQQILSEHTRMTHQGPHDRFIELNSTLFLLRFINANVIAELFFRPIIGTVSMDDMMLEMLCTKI
SF1 mutant ctr = counter-screen for DAX1 inhibitors: nonselective inhibitors with SF-1 AF2 mutant | shares compounds with DAX1 inh-1 | HEK293 StAR-luciferase, luminescence | inhibition, % at 6.8 µM | 78% of 2,400 active | AID 652136;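 active means inhibition above the mean of all tested compounds plus 3 SD, cut at about 3% in these data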;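 further: 0% = DAX-1 transfected cells with DMSO and 100% = cells without DAX-1 with DMSO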
* hit, by the source's call; · = not tested or not shown.

SMILES	DAX1 inh-1	SMARCA2 act	hcDAF-12 act	DAX1 inh-2	ssDAF12 agonist	hgDAF-12 ag	DAX1 inh confirm	SF1 mutant ctr
COCCn1c(C)cc(C(=O)CN2C(=O)NC3(CCCCCC3)C2=O)c1C	6.8*	2	2	2	0	8	4.5*	3
COc1ccc(/C(C)=N/Nc2cccc(C(=O)O)c2)cc1OC	2	2	2	0	-1	7	·	·
COc1ccc(-c2cc(=O)c3c(C)cc(O)cc3o2)cc1	5.6*	2	6.5*	2	1.8*	12*	13*	4.6*
O=C(Nc1cccc(F)c1)c1ccc2ncsc2c1	·	·	·	3	·	·	·	·
Cc1ccc(C(=O)NCCOc2cccc3cccnc23)cc1Cl	1	-1	0	-2	-1	-1	·	·
COc1ccc(C(CNC(=O)c2ccc(Cl)c(NC(=O)c3cccs3)c2)N2CCCC2)cc1 (stereo not drawn)	4.8*	1	0	-1	-1	3	3.9*	3
Cc1ccc(NC(=O)c2ccc3snnc3c2)cc1C	6.5*	3	3	1	0	7	9.4*	0
COc1cc(/C=N/NC(=O)C(Cc2c[nH]c3ccccc23)NC(=O)OCC(C)C)cc([N+](=O)[O-])c1O (stereo not drawn)	0	-2	0	0	-1	1	·	·
Cc1ccc(C2(C)NC(=O)N(CC(=O)c3ccc4c(c3)OCCO4)C2=O)cc1 (stereo not drawn)	-1	1	1	0	-1	1	·	·
C=C(c1ccc2nc(NC(=O)OC)[nH]c2c1)c1cccs1	7.7*	5	2	0	0	5	37*	-8
CCOC(=O)C1CCN(C(=O)c2cc3cc4ccc(C)cc4nc3o2)CC1	7.5*	-1	2	0	0	7	8.0*	4.9*
O=C(NCCc1ccccc1)c1ccc([N+](=O)[O-])cc1	5.3*	1	6	-2	1	10	13*	7.1*
Cn1ncc(Cl)c1C(=O)NCc1ccc2c(c1)OCO2	-7	-1	-2	-1	-1	-1	·	·
O=C(O)c1ccc(N/N=C/c2ccc(-c3ccc(Cl)cc3Cl)o2)cc1	5.1*	1	1	-3	-1	0	15*	5.6*
CC(=O)c1sc(NC(=O)CCS(=O)(=O)c2ccc(F)cc2)nc1C	0	2	1	0	-1	2	·	·
O=C(Nc1ccccn1)c1ccc(Cl)s1	5.2*	4	1	2	0	12*	7.0*	6.2*
O=[N+]([O-])c1nccn1CC(O)CCN1CCOCC1 (stereo not drawn)	2	-7	1	·	-1	2	·	·
N=c1c(C(=O)NCC2CCCO2)cc2c(=O)n3ccccc3nc2n1C1CCCC1 (stereo not drawn)	0	1	0	-1	0	0	·	·
CCOc1ccccc1CN1CCN(S(=O)(=O)CC)CC1	0	1	0	1	-1	-1	·	·
COC(=O)c1ccc(-c2ccc3c(c2)[C@]2(CCC[C@@H](O)[C@@H]2NC(=O)CCc2ccccc2)C(=O)N3Cc2ccccc2)cc1	-3	-6	0	·	-2	3	·	·
C/C(=N\NC(=O)c1ccn(C)n1)c1ccc(NC(=O)c2cccc(F)c2)cc1	8.4*	2	2	0	0	9	-2	-1
Cc1c(NC(=O)C2CCCN(S(=O)(=O)c3cccc4ccccc34)C2)c(=O)n(-c2ccccc2)n1C (stereo not drawn)	-1	1	-4	·	-1	-1	·	·
COc1cc(Cl)ccc1OCc1cc(C(=O)N2C[C@@H]3CCC[C@H]2C3)no1	5.2*	3	4	1	0	9	7.5*	4.9*
COC(=O)C1=C(C)N(Cc2ccccc2C(F)(F)F)C(=NCc2cccc(C(F)(F)F)c2)NC1CCc1ccccc1 (stereo not drawn)	-1	-4	0	·	0	-1	·	·
Nc1ccc(-c2nc3ccccc3[nH]2)cc1	5.2*	1	3	3	-1	11*	9.9*	6.8*
SMILES	DAX1 inh-1	SMARCA2 act	hcDAF-12 act	DAX1 inh-2	ssDAF12 agonist	hgDAF-12 ag	DAX1 inh confirm	SF1 mutant ctr
Cc1ccc(S(=O)(=O)N2CCN(C(=O)Cn3cnc4c3c(=O)n(C)c(=O)n4C)CC2)cc1C	5.0*	-2	-1	-1	-1	2	4	1
CC(Nc1nc(-c2ccccc2)nc2ccccc12)c1ccccc1 (stereo not drawn)	4.7*	0	0	1	-1	7	7.3*	0
O=C(Nc1ccc(NC(=O)C2CC2)cc1)c1cccs1	7.1*	4	2	1	0	7	8.3*	5.3*
Cc1oncc1C(=O)Nc1cccc2ccccc12	0	-2	-2	0	-1	3	·	·
Clc1ccc(-c2nnc(SCc3ccon3)o2)c(Cl)c1	7.2*	2	6.2*	1	1	16*	11*	5.4*
O=C(NCCc1ccccc1)O[C@H]1CC[C@@]23CCCN2C(=O)CCC[C@H]3C1	·	·	-1	·	-2	0	·	·
COC(=O)[C@]12C[C@H](CC(=O)NCc3ccc(C)o3)C(=O)N(Cc3cccc4ccccc34)C1=C[C@H](C(C)C)O[C@@H]2C1CC1	-2	-4	0	·	-1	0	·	·
COC(=O)[C@]1(C#N)CC(=O)N(c2ccccc2)[C@@H]1c1ccccc1	0	0	2	·	-1	1	·	·
C[C@H]1COc2cc(NCCO)ccc2S(=O)(=O)N1	-1	-3	1	·	-1	2	·	·
CCN(CC)CCCn1c2c(c(SCC(=O)N3CCCc4ccccc43)nc1=O)CCC2	8.0*	-2	0	0	-1	1	2	0
O=C(OCc1cn(Cc2cccc(C(F)(F)F)c2)nn1)N1CCOCC1	0	-2	-3	·	0	-1	·	·
Cc1cccc(-c2noc(CCC(=O)N3CCN(c4cc(C)ccc4C)CC3)n2)c1	6.3*	3	2	3	0	10	6.0*	3.9*
Cc1ccc(-c2nc3cc(C)c(Br)c(C)n3c2Cc2cccc(F)c2)cc1	5.7*	3	6.2*	·	1.9*	13*	6.2*	5.3*
O=C(Nc1ccc(F)cc1)Nc1ccc2c(c1)CCC2	5.2*	3	0	2	0	7	4.2*	3.1*
Cc1ccc(C)c(OCc2cc(C(=O)N3CC[C@@H]4CCCC[C@H]4C3)no2)c1	5.5*	1	6.5*	1	0	9	2	3.3*
O=C(c1ccc(Cl)cc1)N1CCC(Oc2cccnc2)CC1	0	-1	0	·	-2	3	·	·
